A selection: hits, their analogues and other compounds. The true share with any hit is near 3%.
TRAIL sens C8: caspase-8 TRAIL sensitization. NB7+C8 cells + TRAIL, ATPlite viability luminescence. inhibition (viability loss, TRAIL sensitization), % at 10 µM. hit rate 1% among 360,000. AID 624354;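 active means compounds causing at least 50% loss of cell viability in the single-dose screen, relative to plate controls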
SENP8 block-1: blocks human SENP8 cleavage of Nedd8 substrate; Q96LD8; recombinant SENP8, Nedd8 substrate fluorescence; inhibition, % at 20 µM; hit rate 0.64% among 360,000; AID 602440; in the data active means inhibition mostly above about 40%, no sharp cut-off; inactive means mostly below about 27%
Target sequence (Q96LD8 whole entry, looked up): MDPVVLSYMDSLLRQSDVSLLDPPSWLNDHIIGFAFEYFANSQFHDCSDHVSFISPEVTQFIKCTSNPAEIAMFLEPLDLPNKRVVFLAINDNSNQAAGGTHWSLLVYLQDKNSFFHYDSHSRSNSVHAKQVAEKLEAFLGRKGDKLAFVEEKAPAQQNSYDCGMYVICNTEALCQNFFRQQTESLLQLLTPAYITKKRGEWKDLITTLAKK
SENP6 inh: SENP6 protease inhibition | Q9GZR1 | Recombinant SENP6 catalytic domain, aminoluciferin luminescence | inhibition, % at 10 µM | hit rate 1.8% among 330,000 | AID 2599;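 active means inhibition above about 50% at the single tested dose, limit read from the data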
Target sequence (Q9GZR1 628-1112 limits assumed): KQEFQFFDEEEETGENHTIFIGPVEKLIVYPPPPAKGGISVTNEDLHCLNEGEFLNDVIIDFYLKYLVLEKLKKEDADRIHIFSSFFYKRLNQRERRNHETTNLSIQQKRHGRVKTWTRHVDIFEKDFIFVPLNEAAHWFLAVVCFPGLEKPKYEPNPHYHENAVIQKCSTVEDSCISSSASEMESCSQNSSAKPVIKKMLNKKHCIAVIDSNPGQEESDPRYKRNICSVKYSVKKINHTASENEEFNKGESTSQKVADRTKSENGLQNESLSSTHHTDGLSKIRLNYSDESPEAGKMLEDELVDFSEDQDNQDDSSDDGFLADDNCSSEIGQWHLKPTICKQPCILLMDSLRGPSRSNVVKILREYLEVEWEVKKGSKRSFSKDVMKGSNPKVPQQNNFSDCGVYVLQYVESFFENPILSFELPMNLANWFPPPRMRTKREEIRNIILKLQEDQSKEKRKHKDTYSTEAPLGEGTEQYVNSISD
PPC-1+TRAIL kill: compounds killing PPC-1 cancer cells with TRAIL present (potentiator screen, no TRAIL-free arm); PPC-1 cells + TRAIL, ATPLite viability luminescence; cell killing (% activity), % at 4 µM or 5 µM; hit rate 0.41% among 220,000;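 active means cell killing above 50% in the first pass at 4 µM, then a duplicate retest at 5 µM averaging 50% or more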
SENP7 inh: blocks the human protease SENP7. Q9BQF6. inhibition, % at 5 µM. recombinant SENP7, Z-RLRGG-aminoluciferin luminescence, 40 min. hit rate 1.5% among 330,000;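 active means inhibition above about 50% at the single test dose, limit read from the data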
SENP8 block-2: inhibitors of human SENP8 protease; hit rate 1.2% among 330,000; purified SENP8, Z-RLRGG-aminoluciferin cleavage, luminescence; inhibition, % at 10 µM; Q96LD8; in the data active means inhibition above about 50%
SENP8 confirm: human SENP8 inhibition, confirmed; AID 488912; Recombinant SENP8, Z-RLRGG-aminoluciferin luminescence, 60 min; inhibition, % at 12.5 µM; shares compounds with SENP7 inh; hit rate 40% among 6,200;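 active means mean inhibition across replicates above about 50%, limit read from the data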
SENP6 confirm: confirmation of human SENP6 protease inhibitors. shares compounds with SENP7 inh. recombinant SENP6, Z-RLRGG-aminoluciferin luminescence. inhibition, % at 12.5 µM. hit rate 58% among 6,200
SENP7 confirm: human SENP7 inhibition, confirmed. shares compounds with SENP7 inh. recombinant SENP7, Z-RLRGG-aminoluciferin luminescence, 40 min. inhibition, % at 12.5 µM. hit rate 69% among 6,200
Casp3 select: selectivity test for SENP inhibitors: human caspase-3 inhibition; shares compounds with SENP7 inh; purified caspase-3, Z-DEVD-aminoluciferin luminescence, 60 min; inhibition, % at 12.5 µM; hit rate 60% among 6,200; AID 488918;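 active means mean inhibition above about 50%, limit read from the data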
Luc interf: interferes with luciferase luminescence in SENP counter-screen | shares compounds with SENP7 inh | inhibition, % at 12.5 µM | Pre-incubated SENP8/Z-RLRGG-aminoluciferin, luciferase luminescence interference | AID 488919 | hit rate 39% among 6,200;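 active means mean inhibition above about 50% when retested at one dose, limit read from the data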
Of the large screens only hits and unclear results are named; the others gave an inactive call (follow-up assays come after a bar, where shown).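 How the source made its calls, unless noted: active means mean inhibition above about 50% in the one-dose retest (limit read from the data); inactive means the rest.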

c1ccc(-c2noc(-c3ccncc3)n2)nc1	SENP6 inh 80.8, SENP8 block-2 79.1 | SENP8 confirm 80.6 | SENP6 confirm 81.9 | SENP7 confirm 96.5 | Casp3 select 96.0 | Luc interf 82.8
CC1CCCN(C2=C(Cl)C(=O)N(c3cccc(Cl)c3)C2=O)C1 (stereo not given)	none
Nc1cc(Oc2ccc(F)cc2F)cc([N+](=O)[O-])c1	none
COc1ccc(OCC(=O)Nc2ccc3c(c2)CCC3)cc1	none (no result: PPC-1+TRAIL kill)
N#CC1=C(N)Oc2n[nH]c(-c3cccs3)c2C1c1ccccc1C(=O)O (stereo not given)	none
COc1cccc(C(=O)O/N=C(\N)c2ccc(C)cc2)c1	SENP6 inh 73.0, SENP7 inh 83.3, SENP8 block-2 57.5 (no result: PPC-1+TRAIL kill) | SENP8 confirm 74.2 | SENP6 confirm 75.9 | SENP7 confirm 93.4 | Casp3 select 79.0 | Luc interf 57.7
CCOC(=O)N1CCN(C(=O)c2noc3c2COc2ccccc2-3)CC1	SENP6 inh 61, SENP7 inh 54 (no result: PPC-1+TRAIL kill) | SENP8 confirm inactive | SENP6 confirm inactive | SENP7 confirm 78 | Casp3 select 75 | Luc interf inactive
C/C=C/c1ccc(OCCCNC(C)CC)c(OC)c1 (stereo not given)	none
O=C(Nc1ccccc1)Nc1cccc2nsnc12	SENP6 inh 95, SENP7 inh 95, SENP8 block-2 91 | SENP8 confirm 96 | SENP6 confirm 96 | SENP7 confirm 100 | Casp3 select 92 | Luc interf 90
COc1ccc(O)c(-c2cc(-c3ccc(F)cc3)n[nH]2)c1	SENP6 inh 56 (no result: PPC-1+TRAIL kill) | SENP8 confirm 62 | SENP6 confirm 59 | SENP7 confirm 78 | Casp3 select inactive | Luc interf 68
Cc1nc(NC(=O)c2ccccc2)sc1-c1csc(Nc2ccc(F)cc2)n1	none (no result: TRAIL sens C8, SENP8 block-1)
COc1ccc(OC(=O)c2cc3ccccc3o2)cc1	SENP6 inh 61, SENP7 inh 71 | SENP8 confirm inactive | SENP6 confirm inactive | SENP7 confirm 89 | Casp3 select inactive | Luc interf inactive
COc1cccc(NC(=O)c2sc3ncn(CC(=O)N4CCN(c5ccccn5)CC4)c(=O)c3c2C)c1	none (no result: PPC-1+TRAIL kill)
COC(=O)c1c(NC(=O)c2ccccc2)sc2c1CC(C)(C)NC2(C)C	none
COc1cccc(CN(C)Cc2nc(Cc3ccccc3Cl)no2)c1	none
Cc1ccc(C(=O)CC(c2cccs2)S(=O)(=O)c2ccc(C)cc2)cc1 (stereo not given)	SENP6 inh 61.9, SENP7 inh 62.8 | SENP8 confirm inactive | SENP6 confirm inactive | SENP7 confirm inactive | Casp3 select inactive | Luc interf inactive
CCOc1ccccc1C(=O)Nc1nn[nH]n1	none
Nc1ccc2nc(-c3ccc(N)c(Cl)c3)[nH]c2c1	SENP6 inh 60 | SENP8 confirm 62 | SENP6 confirm 59 | SENP7 confirm 81 | Casp3 select 78 | Luc interf 63
COc1ccccc1-c1c(C#N)c(N)nc2c1CCc1ccccc1-2	SENP6 inh 96, SENP7 inh 78, SENP8 block-2 78 | SENP8 confirm inactive | SENP6 confirm inactive | SENP7 confirm inactive | Casp3 select inactive | Luc interf inactive
CN(C)CCNC(=O)c1c(CSc2ccccc2)noc1C(=O)NCc1ccccc1	none
COCCCNC(=O)c1cc2c(s1)CS(=O)(=O)C2	none
CN(c1ccc(C(=O)Nc2ccc3c(c2)OCO3)cc1)S(C)(=O)=O	SENP6 inh 82, SENP7 inh 79, SENP8 block-2 55 | SENP8 confirm inactive | SENP6 confirm inactive | SENP7 confirm 74 | Casp3 select 73 | Luc interf inactive
Cc1cccc(/C(N)=N/OC(=O)c2ccoc2C)c1	TRAIL sens C8 90.9, SENP6 inh 96.8, SENP7 inh 98.4, SENP8 block-2 94.3 (no result: PPC-1+TRAIL kill) | SENP8 confirm 96.8 | SENP6 confirm 97.2 | SENP7 confirm 101.7 | Casp3 select 97.3 | Luc interf 95.5
Cc1ccc(N(CC(=O)NC(C)C)C(=O)CCC(=O)Nc2nccs2)cc1C	none (no result: PPC-1+TRAIL kill)
COc1ccc(/C=C/C(=O)c2sc(-c3ccc(Cl)cc3)nc2C)cc1	none (no result: TRAIL sens C8, SENP8 block-1, SENP6 inh, SENP7 inh, SENP8 block-2)
Cc1ccsc1C(=O)OCc1cc(=O)n2ccsc2n1	SENP6 inh 53.2, SENP7 inh 56.7 (no result: PPC-1+TRAIL kill) | SENP8 confirm inactive | SENP6 confirm inactive | SENP7 confirm 82.5 | Casp3 select 81.2 | Luc interf inactive
C=CCn1c(NC(=O)c2ccccc2Cl)c(C#N)c2nc3ccccc3nc21	SENP6 inh 94, SENP8 block-2 97 | SENP8 confirm inactive | SENP6 confirm 73 | SENP7 confirm 66 | Casp3 select inactive | Luc interf inactive
Cc1ccc(CN(c2ccc(C(=O)Nc3ccc4c(c3)OCO4)cc2)S(C)(=O)=O)cc1	none
COc1ccc2nc(-c3ccc(N)cc3)[nH]c2c1	SENP6 inh 75, SENP7 inh 83, SENP8 block-2 54 | SENP8 confirm 68 | SENP6 confirm 61 | SENP7 confirm 91 | Casp3 select 86 | Luc interf 74
O=C(O/N=C1/CCCc2occc21)c1ccccc1	SENP6 inh 89, SENP7 inh 95, SENP8 block-2 84 | SENP8 confirm inactive | SENP6 confirm 84 | SENP7 confirm 98 | Casp3 select 92 | Luc interf 54
N/C(=N\OC(=O)c1ccc(Cl)cc1)c1nonc1N	SENP6 inh 97.2, SENP7 inh 99.5, SENP8 block-2 94.2 | SENP8 confirm 98.0 | SENP6 confirm 99.6 | SENP7 confirm 103.1 | Casp3 select 98.1 | Luc interf 95.3
COc1cccc(/C=N/NC(=O)CN(CCc2ccccc2)S(=O)(=O)c2ccc(NC(C)=O)cc2)c1	none
CC(C)OCCCNC(=O)c1ccccc1NC(=O)C1=CSCCO1	none (no result: PPC-1+TRAIL kill)
Cc1ncoc1C(=O)Nc1ncc([N+](=O)[O-])s1	SENP6 inh 95, SENP7 inh 97, SENP8 block-2 93 | SENP8 confirm 99 | SENP6 confirm 100 | SENP7 confirm 103 | Casp3 select 99 | Luc interf 98
Cc1cccnc1NC(=O)CSc1nnc(CNC(=O)c2cccc([N+](=O)[O-])c2)n1C	none (no result: PPC-1+TRAIL kill)
O=C(N1CCOCC1)N1CCN(c2nc(-c3ccccc3)cs2)CC1	none
O=C(Nc1ncccc1O)c1cc2ccccc2o1	SENP6 inh 67, SENP7 inh 68 (no result: PPC-1+TRAIL kill) | SENP8 confirm 63 | SENP6 confirm 63 | SENP7 confirm 85 | Casp3 select 87 | Luc interf 68
